M1 PAM = potentiates human M1 receptor response to acetylcholine. P11229. CHO-K1 hM1, Fluo-8 calcium fluorescence, ACh EC20; 0% = ACh EC20, 100% = maximal ACh. activation, % at 3 µM. 360,000 tested, 0.088% active; in the data active = activation above about 19%, passing the limit was not always enough
ATG4B inh = blocks human ATG4B protease cleavage of LC3 substrate; 340,000 tested, 0.51% active; AID 504462; inhibition, % at 8.33 µM; Q9Y4P1; ATG4B cleavage of LC3-PLA2, NBD-HPC fluorescence, 1 h; in the data active = inhibition above about 40%
Target sequence (Q9Y4P1 whole entry, looked up): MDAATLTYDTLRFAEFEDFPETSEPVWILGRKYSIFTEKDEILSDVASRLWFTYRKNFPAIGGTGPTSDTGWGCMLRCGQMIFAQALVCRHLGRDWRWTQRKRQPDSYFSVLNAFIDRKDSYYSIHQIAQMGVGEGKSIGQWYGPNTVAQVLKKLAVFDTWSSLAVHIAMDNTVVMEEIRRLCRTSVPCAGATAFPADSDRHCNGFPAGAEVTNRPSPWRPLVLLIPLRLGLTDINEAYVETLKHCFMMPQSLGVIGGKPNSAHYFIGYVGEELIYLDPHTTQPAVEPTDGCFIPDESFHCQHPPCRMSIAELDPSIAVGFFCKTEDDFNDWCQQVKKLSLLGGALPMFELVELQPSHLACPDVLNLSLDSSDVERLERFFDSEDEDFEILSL
SKN-1 block = blocks SKN-1 activity in C. elegans. C. elegans VP596 Pgst-4::GFP/RFP ratio, acrylamide-induced, 24 h. inhibition, % at 21.8 µM. 360,000 tested, 0.49% active. AID 624304;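 active = interference check ratio from 0.5 to 1.5 plus GFP to RFP signal ratio inhibition reaching or exceeding a fixed threshold, cut at about 30% in these data, passing the limit was not always enough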
CHRM1 agonist = agonists of human M1 muscarinic receptor | P11229 | CHO-K1 hM1, Fluo-8 calcium fluorescence, agonist mode; 0% DMSO, 100% acetylcholine EC100 | activation, % at 3 µM | 360,000 tested, 0.33% active;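 active = activation above the run's mean compound activation plus 3 SD, cut at about 16% in these data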;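 note: peak over basal fluorescence ratio within a 140 s kinetic read after compound addition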
Myeloid diff 2 = myeloid differentiation induction | ER-HoxA9 myeloid progenitors, lysozyme-GFP differentiation, flow cytometry | calls only at 10 µM | 360,000 tested, 1% active | AID 624256;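 active = normalized GFP-positive differentiation at or above the plate's own cutoff, the solvent-only control mean plus 3 SD; inconclusive = no clear call, values can overlap the other calls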;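 note: cells exposed to compound for four days before flow analysis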
CHRM1 antagonist = blocks human M1 muscarinic receptor; P11229; CHO-K1 hM1, Fluo-8 calcium fluorescence, ACh EC80 antagonist; inhibition, % at 3 µM; 360,000 tested, 1.3% active;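 active = percent inhibition above its own plate's cutoff, namely the mean of that plate's compound wells plus 3 SD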;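 note: peak over basal fluorescence ratio during 140 s after agonist addition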
Of the large screens only hits and unclear results are named; the others gave an inactive call. Most compounds without a hit are left out; they make up all but 3.5% or so of the library.

CCN(CC)c1nc(N)c2c(N)nc3c(c2c1C#N)CC(c1ccccc1)O3 (stereo not given)	none
COc1cc(NS(=O)(=O)c2ccc3c(c2)oc(=O)n3C)cc(OC)c1OC	Myeloid diff 2 active
CC(C)OC(=O)n1c(=S)oc2ccccc21	none
CC(=O)Nc1ccc(/C=N/N2C(C)CCCC2C)cc1 (stereo not given)	none
Cc1ccc([C@H]2N[C@]3(CCCN(Cc4cccn4C)C3=O)[C@H]3C(=O)N(Cc4ccccc4)C(=O)[C@@H]23)cc1	none (no result: ATG4B inh)
Brc1ccc(Oc2nnnn2-c2ccccc2)cc1	SKN-1 block 36.8
O=C(C1CCN(c2ncnc3c2nc2n3CCCCC2)CC1)N1CCN(c2cccc(Cl)c2)CC1	ATG4B inh 47
O=S(=O)(c1ccc(F)cc1)n1ccc(-c2cccc(OCc3c(F)cccc3Cl)c2)n1	SKN-1 block 41.9
O=c1[nH]c2cccc(Cl)c2c2ccccc12	none (no result: ATG4B inh)
Cc1c(C#N)c(O)[nH]c(=O)c1N=Nc1ccc(S(N)(=O)=O)cc1	SKN-1 block 38
CCOC(=O)C(Cc1ccc(O)cc1)NC(=O)CCc1c[nH]c2ccccc12 (stereo not given)	CHRM1 agonist 21.3
COc1ccc(C2/C=C\CN(C(=O)C3CCCC3)CC(=O)N2Cc2ccc(F)cc2)cc1 (stereo not given)	M1 PAM 32
CSCCC(NC(=O)CCC(=O)OCC(=O)[C@@]1(O)CCC2[C@@H]3CCC4=CC(=O)C=C[C@]4(C)C3[C@@H](O)C[C@@]21C)C(=O)O (stereo not given in full)	none
CC1CCN(C(=O)COC(=O)c2ccc(=O)n(Cc3ccccc3)n2)CC1	none
CCN(CC)c1ccc(S(=O)(=O)N2CCOCC2)cc1NC(=O)COC(=O)/C=C/c1ccccc1	CHRM1 antagonist 32
COc1ccc(-c2noc(CCC(=O)Nc3cccnc3)n2)cc1	Myeloid diff 2 active
CCOC(=O)C(C)C1(O)c2ccccc2-c2ncccc21 (stereo not given)	SKN-1 block 37.2
CCCCNc1c2c3c(cccc3n(C)c1=O)C(=O)c1ccccc1-2	CHRM1 agonist 140.6, CHRM1 antagonist 74.7
CCCC(O)(CCN1CCOCC1)c1ccc(Br)cc1 (stereo not given)	CHRM1 antagonist 78
COc1ccc(N2CCN(C(=O)c3cc4c(-c5cccc(OC)c5)nn(C)c4s3)CC2)cc1	SKN-1 block 35.2
Cc1oc(C(C)(C)C)cc1C(=O)N1CCCC1C(=O)O (stereo not given)	Myeloid diff 2 active
C[C@@H]1CN([C@H](C)CO)C(=O)c2cc(Br)cnc2O[C@@H]1CN(C)C(=O)Nc1cccc(F)c1	none (no result: ATG4B inh)
O=C(COc1ccc(-c2ccccc2)cc1)Nc1cccnc1	CHRM1 antagonist 39
CC(C)Oc1cccc(C(=O)NC(=S)Nc2ccc3c4c(cccc24)CC3)c1	Myeloid diff 2 active
CN1CCN(CC/C=C2/c3ccccc3Sc3ccc(S(=O)(=O)N(C)C)cc32)CC1	none
CCCCCSc1nnc(N)s1	M1 PAM 27
CCCC(O)(CCN1CCOCC1)c1ccc(Cl)cc1 (stereo not given)	CHRM1 antagonist 45
CC(C)(C)N/N=C1\CC(c2ccccc2)Oc2ccccc21 (stereo not given)	none
COc1ccc(CN2CCC(Cc3ccccc3)CC2)c(C)c1C	CHRM1 antagonist 33
CCN(c1ccccc1)S(=O)(=O)c1cc(C(=O)NCC(c2ccc(OC)cc2)N(C)C)ccc1C (stereo not given)	CHRM1 agonist 36, CHRM1 antagonist 55
CN(C)C(CNC(=O)CCc1nc2cc(Cl)ccc2n(Cc2ccccc2)c1=O)c1ccccc1 (stereo not given)	SKN-1 block 57.2, CHRM1 antagonist 27.0
CCN1/C(=C/c2ccc3ccccc3[n+]2CCCS(=O)(=O)[O-])C=Cc2cc(C)ccc21	SKN-1 block 39
COc1ccc(C(=O)NCCNc2ncc(C(F)(F)F)cc2Cl)cc1[N+](=O)[O-]	none
O=C(O)c1ccc(-c2noc(-c3cccc(C(F)(F)F)c3)n2)cc1	none
Oc1ccc(CCNc2c3ccccc3nc3ccccc23)cc1O	Myeloid diff 2 inconclusive
CCN1CCN(C(=O)c2cc3c(-c4ccc(Cl)cc4)nn(C)c3s2)CC1	Myeloid diff 2 active
Cc1ccc(C#CC[N+](C)(C)CC#Cc2ccccc2)cc1	CHRM1 antagonist 29.5
CSc1ccc(CN2CCC(C)(Oc3ccc(-n4ccnc4)cc3)C2)cc1 (stereo not given)	CHRM1 antagonist 58 (no result: ATG4B inh)
O=C(Nc1ccc(OC(F)(F)F)cc1)N1CCc2nc(NCc3cccc(Oc4ccccc4)c3)ncc2C1	CHRM1 antagonist 43.0 (no result: ATG4B inh)
COc1cc(NC(=O)CCc2nnc3ccc(N4CCCC4)nn23)cc(OC)c1OC	none
CC(C)CSC1=NSC2=NC(=O)/C(=C\c3cccs3)C(=N)N12	none
Cn1c(=O)c2[nH]c(-c3ccc(S(=O)(=O)O)cc3)nc2n(C)c1=O	CHRM1 agonist 29
Cc1ccc(NC2=NCC(Cc3ccc(Br)cc3)S2)cc1 (stereo not given)	CHRM1 antagonist 38.2
CCN(CC#CCC(O)(c1ccccc1)c1ccccc1)C(C)C	CHRM1 antagonist 82
O=C(C(=O)N1CCC(Cc2ccccc2)CC1)c1ccccc1	none (no result: M1 PAM, ATG4B inh, CHRM1 agonist, CHRM1 antagonist)
CCN1/C(=C/c2ccc3ccccc3[n+]2CC)C=Cc2ccccc21	Myeloid diff 2 inconclusive, CHRM1 antagonist 48
CC(C)c1ccc(CC(=O)N2CCC2(C)C(=O)Nc2cccc(C#N)c2)cc1 (stereo not given)	none (no result: ATG4B inh)
O=C(COc1ccccc1)NCC(=O)NC1CCCCC1	none
O=C(O)CNC(=O)c1ccc(OC(F)F)cc1	none
Cc1ccc(N2CC(C(=O)NC3CC3)CC2=O)cc1Cl (stereo not given)	none
N#Cc1c(-c2ccc(Cl)cc2)cc(-c2ccccc2)nc1SCC(=O)O	none
COc1ccc(/C(O)=C2/C(=O)C(=O)N(CCCN3CCOCC3)C2c2ccc(C(C)C)cc2)cc1 (stereo not given)	none
Cc1ccccc1OCC(=O)Nc1c2c(nn1C(C)(C)C)CS(=O)(=O)C2	Myeloid diff 2 active
CN(Cc1cn(C)nc1-c1ccc(Oc2ccccc2)cc1)Cc1cnc2ccccn12	CHRM1 antagonist 23.8
COc1ccc(CCN2CCCC(CN(C)Cc3cc(OC)ccc3OC)C2)cc1 (stereo not given)	none
N#CC1=C(N)OC2=C(C(=O)CCC2)C1c1cc2c(cc1Br)OCO2 (stereo not given)	CHRM1 antagonist 30
C/C(=N\Nc1ccccc1Cl)c1ccc(-n2ccnc2)cc1	Myeloid diff 2 active
O=S(=O)(Nc1ccncc1)c1cc(Cl)c(Cl)cc1Cl	none
